According to the supplement of paper PMC8540655:
Unmarked numbers belong to inactive results.

Each compound was assayed on Aedes aegypti larvae (assay: larval motility relative to same well at 0 h (fraction); higher = more motile (less active compound), active = 0.4 or less). Conditions: 10 µM; 2 h.
Description: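 MMV Pandemic Response Box compounds were tested at 10 µM (1% v/v DMSO) on Aedes aegypti larvae (18-24 h after hatching, about 10 per well, 96-well plates). Motility was quantified with INVAPP (200-frame movies) at 0, 2 and 24 h. Each well's motility was divided by its own 0 h score, and the median of 3 independent screens is reported.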

Row | SMILES | larval motility
1 | C=C(C)[C@@H]1CC[C@]2(C(=O)O)CC[C@]3(C)[C@H](CC[C@@H]4[C@@]5(C)CC[C@H](O)C(C)(C)[C@@H]5CC[C@]43C)[C@@H]12 | 1.08
2 | COc1ccc(C)cc1NC(=O)c1ccc(S(=O)(=O)N2CCCCC2)cc1 | 1.12
3 | NC(=O)c1nccn([C@@H]2O[C@H](CO)[C@@H](O)[C@H]2O)c1=O | 0.824
4 | NC[C@H]1O[C@H](O[C@H]2[C@H](O)[C@@H](O[C@H]3O[C@H](CO)[C@@H](O)[C@H](N)[C@H]3O)[C@H](N)C[C@@H]2N)[C@H](N)C[C@@H]1O | 0.727
5 | C[C@H](NC(=O)C(=O)Nc1ccccc1C(C)(C)C)C(=O)N[C@@H](CC(=O)O)C(=O)COc1c(F)c(F)cc(F)c1F | 0.777
6 | C[C@H]1[C@@H](c2cccc(C(F)(F)F)c2)OC(=O)N1C(=O)NCc1cncc2ccccc12 | 0.716
7 | Cc1ccc(N2CCC(CCOc3ccc(S(C)(=O)=O)cc3)CC2)nn1 | 0.943
8 | N[C@@H]1CN(c2c(F)cc3c(=O)c(C(=O)O)cn([C@@H]4C[C@@H]4F)c3c2Cl)CC12CC2 | 0.745
9 | Cc1nc2ccc(Oc3ccccc3)cc2c2c1CCN2CCc1ccccc1 | 0.607
10 | Oc1ccc2[nH]c(-c3ccccc3)nc2c1 | 0.633
11 | C[C@H](Cn1cnc2c(N)ncnc21)OCP(=O)(O)O | 1.31
12 | CC[C@@]1(O)C(=O)OCc2c1cc1n(c2=O)Cc2cc3c([N+](=O)[O-])cccc3nc2-1 | 0.324 (active)
13 | NC(=O)c1c(N)sc2c1CCCCC2 | 0.947
14 | COc1ccc(NC(=O)c2cc3ccccn3n2)cc1 | 0.48
15 | O=C(NCc1cccc2ccccc12)c1cccs1 | 0.689
16 | CC(=O)NC[C@H]1CN(c2ccc(N3CCSCC3)c(F)c2)C(=O)O1 | 0.531
17 | NC(=O)c1ccc(I)c([N+](=O)[O-])c1 | 0.749
18 | NS(=O)(=O)c1ccc(NC(=O)NC(c2ccccc2)c2ccccc2)cc1 | 0.491
19 | Cc1nc(N(C)C(=O)Cc2ccc(-c3ccccn3)cc2)sc1S(N)(=O)=O | 1.62
20 | CCOc1ccc(/C=N/NC(=O)C2CC2c2ccc(C(C)(C)C)cc2)cc1OCC (stereo not given) | 1.29

Same assay, conditions: 10 µM; 24 h

Row | SMILES | larval motility
21 | C=C(C)[C@@H]1CC[C@]2(C(=O)O)CC[C@]3(C)[C@H](CC[C@@H]4[C@@]5(C)CC[C@H](O)C(C)(C)[C@@H]5CC[C@]43C)[C@@H]12 | 1.18
22 | COc1ccc(C)cc1NC(=O)c1ccc(S(=O)(=O)N2CCCCC2)cc1 | 1.26
23 | NC(=O)c1nccn([C@@H]2O[C@H](CO)[C@@H](O)[C@H]2O)c1=O | 1.16
24 | NC[C@H]1O[C@H](O[C@H]2[C@H](O)[C@@H](O[C@H]3O[C@H](CO)[C@@H](O)[C@H](N)[C@H]3O)[C@H](N)C[C@@H]2N)[C@H](N)C[C@@H]1O | 1.43
25 | C[C@H](NC(=O)C(=O)Nc1ccccc1C(C)(C)C)C(=O)N[C@@H](CC(=O)O)C(=O)COc1c(F)c(F)cc(F)c1F | 1.23
26 | C[C@H]1[C@@H](c2cccc(C(F)(F)F)c2)OC(=O)N1C(=O)NCc1cncc2ccccc12 | 0.359 (active)
27 | Cc1ccc(N2CCC(CCOc3ccc(S(C)(=O)=O)cc3)CC2)nn1 | 0.683
28 | N[C@@H]1CN(c2c(F)cc3c(=O)c(C(=O)O)cn([C@@H]4C[C@@H]4F)c3c2Cl)CC12CC2 | 1.11
29 | Cc1nc2ccc(Oc3ccccc3)cc2c2c1CCN2CCc1ccccc1 | 0.774
30 | Oc1ccc2[nH]c(-c3ccccc3)nc2c1 | 0.514
31 | C[C@H](Cn1cnc2c(N)ncnc21)OCP(=O)(O)O | 1.07
32 | CC[C@@]1(O)C(=O)OCc2c1cc1n(c2=O)Cc2cc3c([N+](=O)[O-])cccc3nc2-1 | 0.433
33 | NC(=O)c1c(N)sc2c1CCCCC2 | 1.32
34 | COc1ccc(NC(=O)c2cc3ccccn3n2)cc1 | 0.782
35 | O=C(NCc1cccc2ccccc12)c1cccs1 | 0.669
36 | CC(=O)NC[C@H]1CN(c2ccc(N3CCSCC3)c(F)c2)C(=O)O1 | 1.07
37 | NC(=O)c1ccc(I)c([N+](=O)[O-])c1 | 0.429
38 | NS(=O)(=O)c1ccc(NC(=O)NC(c2ccccc2)c2ccccc2)cc1 | 0.689
39 | Cc1nc(N(C)C(=O)Cc2ccc(-c3ccccn3)cc2)sc1S(N)(=O)=O | 1.81
40 | CCOc1ccc(/C=N/NC(=O)C2CC2c2ccc(C(C)(C)C)cc2)cc1OCC (stereo not given) | 1.4
